Source: PubChem (several laboratories)
This is a sample that favours compounds with a hit; in the whole collection about 2.4% have one here.
CRFBP-R2 agonist – agonists of CRF-BP/CRF-R2 complex, primary screen, cell-based, HEK293, calcium dye fluorescence, uHTS. actives 0.46% (n = 350,000). activation, % at 13.2 µM. AID 588473, 2011. calcium dye fluorescence (FLIPR); percent of saturating CRF peptide response;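 active means activation of at least 50%, plus an integration ratio under a set limit after plate pattern correction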;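 further: plate controls were neutral control wells without compound for no effect and CRF at EC100 for full effect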
CRFR2-BP antag – antagonists of CRF-BP/CRF-R2 complex, primary screen, cell-based, HEK293, calcium dye fluorescence, uHTS; CRF-induced calcium fluorescence; inhibition, % at 11.8 µM; actives 0.59% (n = 350,000);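 active means inhibition of the ligand-induced calcium signal above about 50% at the single tested concentration, limit read from the data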
Cardiac RTF inh – cardiac RTF calcium sensitivity inhibitors, primary screen, biochemical, IANBD-TnC fluorescence, EC70 calcium | actives 0.12% (n = 340,000) | inhibition, % at 7.15 µM | AID 493244, 2011 | Troponin I, cardiac muscle (Homo sapiens) + Troponin T, cardiac muscle (Homo sapiens) + … | IANBD-labeled cardiac RTF, Ca2+ fluorescence;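 active means inhibition above the mean inhibition of all tested compounds plus 3 SD, cut at about 17% in these data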;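 further: assay run at fixed EC70 calcium of 1.6 mM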
TMEM16A inh – TMEM16A chloride channel inhibitors, primary screen, cell-based, HTS; normalized B-score (activity score, 25-100; higher = stronger inhibition) at 10 µM; AID 588511, 2011; Anoctamin-1 (Mus musculus), Q8BHY3; HEK293 TMEM16A/YFP iodide influx fluorescence, ionomycin; actives 1.2% (n = 310,000);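 active means ratio plate-corrected score three or more library SD toward inhibition, starting fluorescence score within five deviations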;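 further: score derived from kinetic fluorescence span divided by baseline fluorescence per well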
Target sequence (Q8BHY3 whole entry, looked up): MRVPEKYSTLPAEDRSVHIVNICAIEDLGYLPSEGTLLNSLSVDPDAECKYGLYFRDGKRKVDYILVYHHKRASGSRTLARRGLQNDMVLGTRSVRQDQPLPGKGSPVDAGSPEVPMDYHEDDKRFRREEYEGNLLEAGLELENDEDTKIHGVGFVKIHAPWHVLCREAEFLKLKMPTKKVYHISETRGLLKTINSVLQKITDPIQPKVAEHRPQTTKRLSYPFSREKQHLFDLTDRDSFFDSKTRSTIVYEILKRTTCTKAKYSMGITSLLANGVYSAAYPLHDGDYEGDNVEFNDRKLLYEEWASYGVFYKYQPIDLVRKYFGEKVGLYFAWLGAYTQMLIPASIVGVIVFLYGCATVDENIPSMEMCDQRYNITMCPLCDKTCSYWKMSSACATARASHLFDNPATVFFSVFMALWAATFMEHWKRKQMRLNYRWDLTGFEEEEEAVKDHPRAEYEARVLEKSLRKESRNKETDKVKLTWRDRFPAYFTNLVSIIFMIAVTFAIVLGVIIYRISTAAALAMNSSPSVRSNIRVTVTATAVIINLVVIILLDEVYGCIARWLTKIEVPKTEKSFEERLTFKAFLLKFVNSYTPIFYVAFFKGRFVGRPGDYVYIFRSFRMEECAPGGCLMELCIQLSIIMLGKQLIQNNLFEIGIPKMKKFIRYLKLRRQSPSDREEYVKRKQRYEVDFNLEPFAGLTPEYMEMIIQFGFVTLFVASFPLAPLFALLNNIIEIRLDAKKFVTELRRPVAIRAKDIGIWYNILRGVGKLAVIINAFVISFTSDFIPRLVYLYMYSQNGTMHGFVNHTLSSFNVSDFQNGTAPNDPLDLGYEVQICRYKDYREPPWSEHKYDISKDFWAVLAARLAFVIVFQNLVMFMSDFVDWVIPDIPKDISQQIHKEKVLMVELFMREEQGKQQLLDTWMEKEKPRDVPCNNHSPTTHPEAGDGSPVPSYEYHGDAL
ANO1 activ – TMEM16A chloride channel activators or potentiators, primary screen, cell-based, HTS; HEK293 TMEM16A/YFP-H148Q/I152L, iodide quench fluorescence; active compounds read low; B-score at 10 µM; actives 0.3% (n = 340,000); AID 623877, 2012;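 active means fluorescence-ratio B-score plate-corrected deviation score at least 3 library SD below zero, with starting fluorescence score within 5 deviations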;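 further: channel opened by trigger with iodide after compound preincubation; score built on the fluorescence ratio of max minus min over baseline; more negative score means more quench and so TMEM16A activation or potentiation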
cardiac RTF act – cardiac RTF calcium sensitivity activators, primary screen, biochemical, IANBD-TnC fluorescence, EC20 calcium; Troponin I, cardiac muscle (Homo sapiens) + Troponin T, cardiac muscle (Homo sapiens) + …; IANBD-labeled TnC RTF fluorescence at EC20 calcium; 0% EC20 calcium, 100% full calcium; activation, % at 7.2 µM; actives 0.24% (n = 340,000); AID 493008, 2010;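 active means activation above the mean over all tested compounds plus 3 SD, cut at about 30% in these data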;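 further: rise in fluorescence read as greater calcium sensitivity of cardiac thin filaments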
TMEM16A reconf – TMEM16A chloride channel inhibitors, confirmation, cell-based, re-confirmation. shares compounds with TMEM16A inh. HEK293 TMEM16A/YFP-H148Q, iodide quench fluorescence; ionomycin added to raise cell calcium. inhibition, % at 10 µM. actives 39% (n = 2,300). AID 652189, 2013;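 active means mean duplicate percent inhibition, scaled so buffer wells are 0 and the reference blocker 100, over three buffer SD above buffer mean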
HEK293 Ca mobil – calcium mobilization in TMEM16A/YFP HEK293 cells, confirmation, counter-screen for TMEM16A inhibitor project; shares compounds with TMEM16A inh; Fluo4 calcium mobilization; calcium response (% of ionomycin), % at 10 µM; actives 2% (n = 2,300);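 active means duplicate-averaged calcium signal over 20% of the ionomycin maximum, relative to buffer baseline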;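 further: each well's signal is peak minus trough fluorescence divided by its pre-addition baseline; 0% = buffer wells and 100% = ionomycin wells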
YFP-HEK293 quench – iodide YFP quench changes in parental YFP-HEK293, counter-screen for TMEM16A inhibitor project, cell-based | shares compounds with TMEM16A inh | YFP ratio F(max-min)/F0 at 10 µM | ionomycin | AID 652233, 2013 | 2,300 tested, under 10 active;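 active means yellow fluorescent protein signal ratio exceeding the buffer control mean by over 5 SD of those controls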;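 further: ratio is mean of duplicate wells from kinetic YFP trace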
ClC-1 inh – ClC-1 chloride channel inhibition, selectivity assay for TMEM16A inhibitor project, cell-based, voltage-dependent ClC-1. shares compounds with TMEM16A inh. CHO ClC-1-YFP, iodide influx fluorescence quench; iodide control reads 0, buffer control 100. ratio percent, % at 10 µM. 2,300 tested, under 10 active. AID 652236, 2013;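 active means duplicate-mean ratio percent above the mean of iodide-only control wells, which defines zero, plus 5 of their SD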;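 further: higher percent means stronger block of ClC-1 iodide influx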
The depositor's hits bear a star; i = inactive; . = no result given.

SMILES	CRFBP-R2 agonist	CRFR2-BP antag	Cardiac RTF inh	TMEM16A inh	ANO1 activ	cardiac RTF act	TMEM16A reconf	HEK293 Ca mobil	YFP-HEK293 quench	ClC-1 inh
Cc1ccc(C)c(OCC(=O)Nc2ccncc2)c1	-2	-10	4	i	i	0	.	.	.	.
CCC1(c2ccccc2)NC(=O)N(CC(=O)NCc2ccc(OC)cc2)C1=O (configuration not stated)	-2	38	-2	i	i	-2	.	.	.	.
C=CCNc1nc(-c2c(C)nc3sccn23)cs1	-1	35	5	i	i	2	.	.	.	.
CN(C)S(=O)(=O)c1cccc(NC(=O)CSc2nc3ccccc3[nH]2)c1	1	-8	-6	i	i	2	.	.	.	.
COc1ccc(C(=O)Nn2c(SCC(=O)N3CCC(C)CC3)nc3ccccc3c2=O)cc1	-1	-10	-5	i	i	-1	.	.	.	.
O=C(CCN1C(=O)COc2ccccc21)N1CCCCC1	2	-16	3	i	i	-1	i	i	-0.96	-6
COc1ccc(N(C)C2=NS(=O)(=O)c3ccccc32)cc1	7	4	-7	100*	i	-2	i	i	-1.1	-2
CCOC(=O)[C@@H](C)N(C(=O)OC(C)(C)C)S(=O)(=O)N(Cc1ccccc1)[C@H](C(=O)OC)C(C)C	5	1	-7	.	i	7	.	.	.	.
C=CCn1c(SCC(=O)NC(C)(C)C)nnc1-c1ccccc1O	-2	2	0	100*	i	3	i	i	-0.79	-6
c1ccc2c(c1)[nH]c1c(N3CCSCC3)ncnc12	0	-1	7	25*	i	-1	28%*	i	-0.88	-20
Cc1ccc(SCCNS(=O)(=O)c2ccc3c(c2)OCCO3)cc1	1	6	-4	25*	i	-6	i	i	-1.1	-9
CCCCCCn1c(=O)c(-c2ccccc2)c(O)c2ccccc21	-1	-14	0	i	i	0	.	.	.	.
N#Cc1c(N)nc(SCc2ccccc2)c(C#N)c1-c1ccco1	1	-24	-8	i	i	4	.	.	.	.
COc1cccc(NC(=O)Nc2nc(-c3ccc(OC)c(OC)c3)cs2)c1	0	-7	4	25*	i	-19	20%*	i	-1.1	-4
Cc1cc(C)c(C)c(S(=O)(=O)NCc2ccncc2)c1C	1	-9	-1	25*	i	-5	26%*	i	-1	-14
Cc1c(C(=O)N2CCc3ccccc32)oc2ccccc12	0	14	-4	i	i	2	.	.	.	.
Cc1nn(-c2nc(-c3ccco3)cc(C(F)(F)F)n2)c(C)c1Br	0	-37	2	25*	i	0	i	i	-1	-2
CC(Oc1cccc(Cl)c1)C(=O)Nc1ccc(N2CCOCC2)cc1N1CCOCC1 (configuration not stated)	-2	-20	-9	25*	i	-7	i	i	-1	-8
CCC(C)Sc1ccc([C@@H]2[C@H]3C(=O)N(CC)C(=O)[C@H]3[C@]3(C(=O)OC)CCCCN23)cc1 (some centres not stated)	12	-20	-3	i	i	8	28%*	i	-0.71	13
CC(NC(=O)c1ccccc1)C(=O)N/N=C/c1ccco1 (configuration not stated)	1	4	-11	i	i	-3	.	.	.	.
Cn1c(=O)oc2cc(S(=O)(=O)NCCC(=O)NC3CCCC3)ccc21	1	-2	-4	100*	i	8	i	i	-1	-9
O=C(O)c1ccc2c(=O)n(Cc3ccccc3)c(SCc3ccc([N+](=O)[O-])cc3)nc2c1	-4	4	0	25*	i	-5	19%*	i	-1.1	-4
COc1cc(NC(=O)COc2cc(O)c3c(c2)OC(C)(C)CC3=O)cc(OC)c1OC	-3	-9	-1	100*	i	1	20%*	i	-1.3	-30
COc1ccc(C(C)(C)C)cc1NC(=O)CCCN1C(=O)CN(C)C1=O	-1	0	11	.	i	0	.	.	.	.
CCC(C)(C)NC(=O)c1ccc2c(c1)N(CC(=O)NC1CCCC1)C(=O)C(C)(C)O2	2	-12	-1	i	i	-10	.	.	.	.
SMILES	CRFBP-R2 agonist	CRFR2-BP antag	Cardiac RTF inh	TMEM16A inh	ANO1 activ	cardiac RTF act	TMEM16A reconf	HEK293 Ca mobil	YFP-HEK293 quench	ClC-1 inh
O=C(CN1CCN(c2nc(-c3ccc(Cl)cc3)cs2)CC1)NCc1ccco1	-1	-7	4	25*	.	-5	i	20%*	-0.95	4
CC(C)(C)c1ccc(OCc2ccc(C(=O)Nc3cccnc3)o2)cc1	3	-3	7	25*	i	-1	25%*	i	-0.99	-14
CCOc1cc(C(=S)N2CCC(O)CC2)ccc1OS(=O)(=O)c1ccc(Br)cc1	-1	-6	-5	25*	i	4	i	i	-1.2	-11
COc1ccc(N/C(=C2\CCCC2=O)C2CCCCC2)cc1	1	-1	-2	i	i	-6	i	i	-1	-15
COc1ccc(CCNc2ncnc3sccc23)cc1OC	2	-1	3	100*	-7.8*	-9	24%*	i	-0.78	-29
COc1ccc(S(=O)(=O)N2CCCCCC2)cc1NC(=O)c1ccccc1F	10	38	5	.	i	0	.	.	.	.
O=C(Nc1cccnc1)c1ccc(-c2cc(Cl)ccc2Cl)o1	-2	-30	2	i	i	3	.	.	.	.
CCOC(=O)C1CCCN(S(=O)(=O)c2ccc(C)cc2)C1 (configuration not stated)	-4	-9	-7	i	i	0	.	.	.	.
